From PubChem BioAssay (NCI) come the findings set out here.

The panel holds about 83,000 compounds, 20% with a hit somewhere; the sample as a whole holds those more often.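 Step 1: grow cells in 96-well plates. Step 2: add test compound at a single concentration. Step 3: incubate 48 h. Step 4: record percent growth.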 Values without a mark were called inactive. Calls of active or inactive are those of the source. Rule for the calls: active = growth percent below 10; inactive = the rest.

Among the test systems are SR leukemia; RPMI-8226 leukemia; OVCAR-8 ovarian; OVCAR-5 ovarian; OVCAR-4 ovarian; SK-OV-3 ovarian; IGROV1 ovarian; OVCAR-3 ovarian; HS 578T breast; NCI/ADR-RES ovarian.
Experiment in all cases: NCI-60 one-dose screen, 48 h (100 = growth as untreated, 0 = no growth, -100 = all killed)
Common to all, as to conditions: 10 µM unless noted

Turning to `CC(C)(C)n1cc(-c2ccnc(NCCCNS(=O)(=O)c3cccc(F)c3)c2)c(-c2cccc(O)c2)n1`, the growth in the assay with SR leukemia is 16.4%; in the assay on RPMI-8226 leukemia, 17.5%; with OVCAR-8 ovarian, 57.5%; with OVCAR-5 ovarian, 68.2%; with OVCAR-4 ovarian it was 57.8%; with SK-OV-3 ovarian, 89.2%. The growth was 58.8% in the assay on IGROV1 ovarian, 65.7% with OVCAR-3 ovarian, 58.2% with HS 578T breast and 62% with NCI/ADR-RES ovarian.

In the case of `O=S1(=O)CCC(N(/N=C/c2ccco2)c2ccccc2)C1` (stereo unspecified), the growth is 91% in the assay on SR leukemia; 100% in the assay with RPMI-8226 leukemia; 94.7% in the assay with OVCAR-8 ovarian; 107% with OVCAR-5 ovarian; 127% in the assay on OVCAR-4 ovarian; 110% with SK-OV-3 ovarian. The figures for the growth with IGROV1 ovarian, in the assay with OVCAR-3 ovarian and in the assay with HS 578T breast were 104%, 105% and 94.3%, respectively.

For the compound `O=C(Nc1ccncc1)C(=O)c1cn(S(=O)(=O)c2ccc(Br)cc2)c2ccccc12`, the growth in the assay with SR leukemia was 26.1%; in the assay with RPMI-8226 leukemia it was 35%; with OVCAR-8 ovarian, 58.6%; in the assay with OVCAR-5 ovarian, 64.4%; in the assay with OVCAR-4 ovarian it was 73.3%; in the assay with SK-OV-3 ovarian it was 93.9%. The growth with IGROV1 ovarian is 45.1%; in the assay with OVCAR-3 ovarian it was 14.7%; with HS 578T breast, 56.2%.

Take `C=C1C(=O)O[C@@H]2[C@@H]3O[C@@](C)(CC/C=C(\C)CCC[C@@H]2C)[C@H](O)C[C@@H]13`: the growth is 13.7% with SR leukemia; 7.48% (active) in the assay on RPMI-8226 leukemia; 35% with OVCAR-8 ovarian; 97.5% with OVCAR-5 ovarian; 70.1% in the assay on OVCAR-4 ovarian; 92% with SK-OV-3 ovarian. Besides, the growth in the assay with IGROV1 ovarian is 42.3%; with OVCAR-3 ovarian it was 13.9%; in the assay with HS 578T breast, 72.1%.

Consider `S=C(S)NCCc1c[nH]c2ccccc12`, for which the growth is 94.9% with SR leukemia; 92.4% with RPMI-8226 leukemia; 95.9% with OVCAR-8 ovarian; 102% in the assay on OVCAR-5 ovarian; 111% in the assay on OVCAR-4 ovarian; 121% in the assay on SK-OV-3 ovarian. Besides, the growth in the assay on IGROV1 ovarian is 81.9%; in the assay on OVCAR-3 ovarian, 101%; with HS 578T breast, 99.5%; in the assay on NCI/ADR-RES ovarian, 101%.

Turning to `Cc1cc(N/N=C/c2nc(-c3ccc(Br)cc3)oc2C)c2cc(Br)ccc2n1`, the growth in the assay on SR leukemia was 2.16% (active); in the assay on RPMI-8226 leukemia it was -9.38% (active); with OVCAR-8 ovarian, 12%; in the assay with OVCAR-5 ovarian it was 95.6%; in the assay on OVCAR-4 ovarian it was -83.5% (active); in the assay with SK-OV-3 ovarian, 105%. In addition, the growth was 78.8% in the assay on IGROV1 ovarian, -13.4% (active) in the assay with OVCAR-3 ovarian, 85.5% with HS 578T breast and 35% with NCI/ADR-RES ovarian.

For the compound `COc1ccc(N=Cc2c(O)ccc3c2oc2cc(Cl)c(O)c(Cl)c23)cc1`, the growth is 83% in the assay on SR leukemia; 78.3% in the assay on RPMI-8226 leukemia; 93.8% in the assay with OVCAR-8 ovarian; 102% in the assay on OVCAR-5 ovarian; 98.3% with OVCAR-4 ovarian; 104% with SK-OV-3 ovarian. Moreover, the growth in the assay with IGROV1 ovarian was 62.2%; in the assay on OVCAR-3 ovarian, 117%; with HS 578T breast it was 93.5%; in the assay with NCI/ADR-RES ovarian, 84.5%.

As for `O=C1c2c(c3c4ccccc4n(CCCCCCBr)c3c3[nH]c4ccccc4c23)C(=O)N1O`, the growth is 6.48% (active) in the assay on SR leukemia; 1.01% (active) with RPMI-8226 leukemia; 0.342% (active) in the assay on OVCAR-8 ovarian; 19.8% with OVCAR-5 ovarian; 7.84% (active) with OVCAR-4 ovarian; 3.04% (active) with SK-OV-3 ovarian. Moreover, the figures for the growth in the assay on IGROV1 ovarian, with OVCAR-3 ovarian and with HS 578T breast were -5.71% (active), 15% and 50.3%, respectively.

For the compound `COc1ccc(/C(C#N)=C/c2cc(OC)c(OC)c(OC)c2)cc1`, the growth is 11.8% with SR leukemia; 31.2% in the assay with RPMI-8226 leukemia; 57.4% in the assay with OVCAR-8 ovarian; 65.6% in the assay on OVCAR-5 ovarian; 87.8% in the assay with OVCAR-4 ovarian; 47.6% in the assay on SK-OV-3 ovarian. Besides, the growth in the assay on IGROV1 ovarian is 44.9%; in the assay on OVCAR-3 ovarian, 36.1%; in the assay on HS 578T breast, 91.4%; in the assay with NCI/ADR-RES ovarian it was 20.7%.

For the compound `COc1cc(-c2ncn(/C=C\C(=O)OC(C)C)n2)cc(C(F)(F)F)c1`, the growth with SR leukemia is 2.46% (active); in the assay with RPMI-8226 leukemia, 67.5%; in the assay on OVCAR-8 ovarian it was 9.36% (active); in the assay with OVCAR-5 ovarian it was 18.4%; in the assay with OVCAR-4 ovarian, 0.627% (active); in the assay with SK-OV-3 ovarian, 28.1%. The growth in the assay on IGROV1 ovarian was 14.3%; with OVCAR-3 ovarian it was -42.1% (active); in the assay on HS 578T breast, -7.75% (active); in the assay with NCI/ADR-RES ovarian, 2.76% (active).

Regarding `C/C=C/C1=CN2C(=O)c3cc(OC4OC(C)C(NC)C(C)(O)C4O)c(C)cc3N=C[C@@H]2C1` (stereo partly specified), the growth in the assay with SR leukemia is -11.8% (active); in the assay with RPMI-8226 leukemia, 4.62% (active); in the assay on OVCAR-8 ovarian, 12.2%; in the assay on OVCAR-5 ovarian, 9.87% (active); with OVCAR-4 ovarian, 6.47% (active); with SK-OV-3 ovarian, 3.83% (active). Moreover, the growth is -8.52% (active) with IGROV1 ovarian, 0.104% (active) with OVCAR-3 ovarian, -7.59% (active) with HS 578T breast and -7.51% (active) with NCI/ADR-RES ovarian.

On to `Nc1ncnc2c1c(-c1ccc(Oc3ccccc3)cc1)nn2C[C@@H]1SSC[C@@H]1O`, for which the growth with SR leukemia is -37.4% (active); with RPMI-8226 leukemia, 51.5%; in the assay with OVCAR-8 ovarian it was 69.9%; in the assay with OVCAR-5 ovarian, 78.3%; with OVCAR-4 ovarian it was 44.6%; with SK-OV-3 ovarian, 3.68% (active). The growth is -6.92% (active) in the assay with IGROV1 ovarian, 3.23% (active) in the assay on OVCAR-3 ovarian, 56.6% with HS 578T breast and 61.3% in the assay on NCI/ADR-RES ovarian.

In the case of `O=[N+]([O-])c1cc(S(=O)(=O)Oc2ccccc2)ccc1Cl`, the growth in the assay with SR leukemia was 1.34% (active); in the assay on RPMI-8226 leukemia it was 17%; in the assay on OVCAR-8 ovarian, 40.7%; with OVCAR-5 ovarian it was 66.8%; in the assay with OVCAR-4 ovarian, -28.4% (active); with SK-OV-3 ovarian, 102%. Further, the growth is -78.2% (active) with IGROV1 ovarian, -94.7% (active) in the assay on OVCAR-3 ovarian, -7.12% (active) with HS 578T breast and 46.6% in the assay on NCI/ADR-RES ovarian.
